Structures can show the parent of a compound that is named as a salt. ± gives the standard deviation or the standard deviation of the averaged measurements.
These compounds were tested on Danio rerio Tg(wt1b:EGFP) embryo, pronephros (assay: glomerular separation, fold change vs DMSO control; higher = glomeruli further apart (abnormal)). Details: 25 µM; exposure: 24-48 hpf.
Summary of the method: (§1)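 Dechorionated Tg(wt1b:EGFP) zebrafish embryos were incubated at 28.5°C from 24 to 48 hpf with 25 μM compound in HEPES-buffered E3 containing 0.5% DMSO and 0.003% PTU. Distances and angles between 16 manually set points on maximum projections of dorsal pronephros images were measured in Fiji, with values over 2 SD from the feature mean excluded. Each feature is a fold change relative to the mean of same-day DMSO-treated embryos.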
Work on CN(C)CCN(Cc1cccs1)c1ccccn1 [Methapyrilene hydrochloride] yielded a glomerular separation of 0.984 ± 0.37.
Work on COc1ccc(-c2ccc(=N)n(CCCC(=O)O)n2)cc1 [Gabazine bromide] yielded a glomerular separation of 0.985 ± 0.27.
CN(C)CCC=C1c2ccccc2CCc2ccccc21 [Amitryptiline hydrochloride] showed a glomerular separation of 1.3 ± 0.62.
C=CCSCC1Nc2cc(Cl)c(S(N)(=O)=O)cc2S(=O)(=O)N1 (stereo unspecified) [Althiazide] was tested, and the glomerular separation was 1.08 ± 0.28.

These compounds were tested on Danio rerio Tg(wt1b:EGFP) embryo, pronephros (assay: glomerular width (mean of left and right), fold change vs DMSO control; higher = wider glomerulus). Details: 25 µM; exposure: 24-48 hpf.
Summary of the method: as §1
With C[C@]12CC[C@@H]3c4ccc(OS(=O)(=O)O)cc4CC[C@H]3[C@@H]1CCC2=O [Estropipate] the glomerular width was 0.95203 ± 0.00068.
Compound O=C(O)CCNC(=O)c1ccc(/N=N/c2ccc(O)c(C(=O)O)c2)cc1 [Balsalazide Sodium] has a glomerular width of 1.03 ± 0.012.
Nc1nc2n[nH]nc2c(=O)[nH]1 [Azaguanine-8] showed a glomerular width of 1 ± 0.058.
NCCNCCNCCNCCN [Tetraethylenepentamine pentahydrochloride] gave a glomerular width of 1.08 ± 0.041.
CCCCOC(=O)c1ccc(O)cc1 [Butylparaben] gave a glomerular width of 0.994 ± 0.022.
For CC(C)NCC(O)c1cc(O)cc(O)c1 (stereo unspecified) [Metaproterenol sulfate, orciprenaline sulfate], the glomerular width was 1.02 ± 0.014.
CC1CC(OC(=O)c2ccccc2O)CC(C)(C)C1 (stereo unspecified) [Homosalate] gave a glomerular width of 0.8777 ± 0.0016.
Compound O=C1O[C@H]([C@@H](O)CO)C(O)=C1O [Ascorbic acid] has a glomerular width of 1.01 ± 0.09.
Compound CCCCOC(=O)c1ccc(N)cc1 [Butamben] has a glomerular width of 1.04 ± 0.12.
Cc1ccnc(NS(=O)(=O)c2ccc(N)cc2)n1 [Sulfamerazine] showed a glomerular width of 1.03 ± 0.011.
CN1CCCN=C1/C=C/c1cccc(O)c1 [Oxantel pamoate] showed a glomerular width of 1.012 ± 0.0033.
Work on NC(=O)c1cnccn1 [Pyrazinamide] yielded a glomerular width of 1.04 ± 0.034.
CN(C)C(=N)NC(=N)N [Metformin hydrochloride] gave a glomerular width of 0.93 ± 0.035.
Compound CCC(=O)[C@@]1(C)[C@H](C)C[C@H]2[C@@H]3CCC4=CC(=O)C=C[C@]4(C)[C@H]3[C@@H](O)C[C@@]21C [Rimexolone] has a glomerular width of 1.02 ± 0.017.
COc1cc(-c2ccc(=O)[nH]n2)ccc1OC(F)F [Zardaverine] gave a glomerular width of 0.9712 ± 0.0072.
In the case of O=C1[C@H]2CCCC[C@H]2C(=O)N1CCCCN1CCN(c2nsc3ccccc23)CC1 [Perospirone], the glomerular width is reported as 0.9761 ± 0.0054.
NC[C@H]1O[C@H](O[C@H]2[C@H](O[C@@H]3O[C@H](CO)[C@@H](O)[C@H]3O)[C@@H](O)[C@H](N)C[C@@H]2N)[C@H](N)[C@@H](O)[C@@H]1O [Ribostamycin sulfate salt] was tested, and the glomerular width was 1.08 ± 0.019.
CN(C)CCN1C(=O)c2ccccc2N(C)c2ccccc21 [Dibenzepine hydrochloride] gave a glomerular width of 1.08 ± 0.047.
CCCCC(CC)CN1CN(CC(CC)CCCC)CC(C)(N)C1 (stereo unspecified) [Hexetidine] gave a glomerular width of 0.9542 ± 0.0081.
CCN(CC)CCOC(=O)C1(c2ccc([N+](=O)[O-])cc2)CCCC1 [Nitrocaramiphen hydrochloride] showed a glomerular width of 0.971 ± 0.037.
CC(C)(C)C(=O)OCOC(=O)[C@@H]1N2C(=O)[C@@H](/N=C/N3CCCCCC3)[C@H]2SC1(C)C [Pivmecillinam hydrochloride] gave a glomerular width of 1.101 ± 0.0091.
Compound CO/N=C(\C(=O)N[C@@H]1C(=O)N2C(C(=O)O)=C(COC(C)=O)CS[C@H]12)c1csc(N)n1 [Cefotaxime sodium salt] has a glomerular width of 0.957 ± 0.011.
With Cc1cc2c(cc1S(N)(=O)=O)S(=O)(=O)CCC2 [Meticrane] the glomerular width was 0.9447 ± 0.0016.
In the case of COc1cc(C(=O)OCCCN2CCCN(CCCOC(=O)c3cc(OC)c(OC)c(OC)c3)CC2)cc(OC)c1OC [Dilazep dihydrochloride], the glomerular width is reported as 0.986 ± 0.055.
C=C1c2c(Cl)ccc(O)c2C(=O)C2=C(O)[C@]3(O)C(=O)C(C(N)=O)=C(O)[C@@H](N(C)C)[C@@H]3[C@@H](O)[C@H]12.O=C(O)c1cc(S(=O)(=O)O)ccc1O [Meclocycline sulfosalicylate] showed a glomerular width of 1.09 ± 0.091.
Work on O=C(O)c1ccccc1OP(=O)(O)O [Fosfosal] yielded a glomerular width of 1.07 ± 0.022.
Compound CCOC(=O)n1ccn(C)c1=S [Carbimazole] has a glomerular width of 0.997 ± 0.029.
Work on CC(C)Nc1cccnc1N1CCN(C(=O)c2cc3cc(NS(C)(=O)=O)ccc3[nH]2)CC1 [Delavirdine] yielded a glomerular width of 1.16 ± 0.017.
In the case of Nc1ccn([C@@H]2CS[C@H](CO)O2)c(=O)n1 [Lamivudine], the glomerular width is reported as 0.984 ± 0.042.
Work on CC(=O)CC(c1ccccc1)c1c(O)c2ccccc2oc1=O (stereo unspecified) [Warfarin] yielded a glomerular width of 0.797 ± 0.048.
C1CCC(C(CC2CCCCN2)C2CCCCC2)CC1 (stereo unspecified) [Perhexiline maleate] showed a glomerular width of 0.9631 ± 0.0089.
In the case of NS(=O)(=O)Cc1noc2ccccc12 [Zonisamide], the glomerular width is reported as 1 ± 0.059.

From the supplement of paper PMC7366291
